# Assay outcomes as filed in PubChem BioAssay.
# Sfp PPTase inh = qHTS Assay for Inhibitors of Bacillus subtilis Sfp phosphopantetheinyl transferase (PPTase) | Biochemical Sfp PPTase activity, qHTS | Potency, µM, for the others: largest response in the series, negative = inhibition, usual class: inhibitors | 310,000 tested, 3.5% active | AID 1490, 2009;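 note: the enzyme is Sfp with the accession as filed and its product quenches rhodamine fluorescence; potency is the fitted concentration of half-maximal effect; 0% = enzyme reaction without inhibitor and -100% = no enzyme wells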
#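 Compounds were incubated with enzyme (final 15 nM) for 15 min at room temperature before substrate addition started the reaction. Fluorescence at 525 nm excitation, 598 nm emission was recorded immediately and after 30 minutes.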
# ELG1 DNA repair = qHTS screen for small molecules that inhibit ELG1-dependent DNA repair in human embryonic kidney (HEK293T) cells expressing luciferase-tagged ELG1; HEK293T ELG1-luciferase reporter, luminescence, 16 h; DNA damage induced by 5-fluorouridine; Potency, µM (top dose mostly 46.1 µM), without a hit: top-dose activity change, negative = inhibition, actives largely listed as inhibitors; 330,000 tested, 2.3% active; AID 504467, 2011; note: potency is the fitted concentration of half-maximal effect; nearly all actives have a fitted effect of over 55% in size
#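 Reporter activity after DNA damage by 5-fluorouridine is monitored. Compound-treated cells incubate 16 hr at 37 °C, then ONE-Glo is added for 30 min before luminescence reading.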
# FBPA coupling cs = qHTS Assay for Inhibitors of Fructose-1,6-bisphosphate Aldolase from Giardia Lamblia: Coupling assay counterscreen | AID 2472, 2010 | coupling enzyme system counterscreen, AmpLite Red fluorescence | activity change, negative = inhibition, % at 58.2 µM, hits read low | 290,000 tested, 0.67% active; in the data active = activity change below about -30%
#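 Counterscreen lacking aldolase: glyceraldehyde-3-phosphate coupling-enzyme reagent preincubated 10 min at RT with compound (at 57.5 uM final), then substrate/coupling system with AmpLite Red added; fluorescence read at 525/598 nm after 20 min RT.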
# Giardia kill = Small Molecules that selectively kill Giardia lamblia: qHTS. Giardia lamblia trophozoite viability. activity change, % at 7.66 µM, hits read low. 340,000 tested, 0.15% active. AID 540267, 2011; in the data active = activity change below about -80%; inconclusive = between about -30% and that limit;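 note: parasites exposed to compound for two days anaerobically before the ATP read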
#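 Giardia lamblia trophozoites (100 cells/well) were incubated with compounds for 48 h at 37 deg C under anaerobic conditions. Viability was read as ATP content by one-step luminescence after 15-30 min at room temperature.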
# The depositor's hits bear a star; ? = inconclusive; · = not tested or not shown; ! = not confirmed by another sample. Sampled rows, rich in hits. Any-hit rate of the full collection: about 5.5%. Unless noted, calls come from the whole dose curve; as a rule, active = well fitted curve in the direction sought with a large enough effect; inconclusive = small, poorly fitted or top-dose-only effect, or another doubt; inactive = no such curve, though single readings can be large; an effect the other way counts as inactive or inconclusive. Unless noted, % is set by controls: 0 for no effect and ±100 for the full control effect.
SMILES,Sfp PPTase inh,ELG1 DNA repair,FBPA coupling cs,Giardia kill
Cc1cc(C)cc(NC(=O)CSc2nc3nc(C)cc(C)n3n2)c1,·,2%,·,0
Cc1cccc(C)c1NC(=O)COC(=O)c1cccc2c1C(=O)c1ccccc1C2=O,8%,12µM*,-14,-1
O=C(CSc1c2c(nc3ccccc13)CCCC2)NCc1ccco1,-26%,12%,-2,8
Cc1ccc(Nc2nc(Nc3ccc(Cl)cc3)nc(N3CCOCC3)n2)cc1,·,·,·,0
COc1ccc(-c2cn3c(C)c(C(=O)Nc4cccc(C)n4)sc3n2)cc1,40µM*,?,-5,13
COc1ccc(/C=C2\SC(=N)N(c3nccs3)C2=O)cc1OC,14%,?,5,-16
CC1=CC(=Nc2c(C)n(C)n(-c3ccccc3)c2=O)C=C(C)C1=O,79µM*,?,-48*,-12
O=[N+]([O-])c1cccc(-c2nnc3ccc4ccccc4n23)c1,-18%,?,6,27
C=CCNC(=S)N/N=C/c1cn(-c2ccccc2)nc1-c1ccc(OC)cc1,21%,9%,-2,6
O=C(Nc1ccccc1)N1CC2(CCN(C(=O)c3cnccn3)CC2)C1,2%,·,1,·
CC(C)(C)OC(=O)C(Cc1ccc(OC(C)(C)C)cc1)NC(=O)CNC(=O)OCc1ccccc1 (stereo not given),9%,8.2µM*,-3,9
CCOC(=O)c1c(C)[nH]c(C2=NNC(=Nc3ccccc3)SC2)c1C,40µM*,?,-38*,-8
COc1cc(/C=C2\CC(C(C)(C)C)C/C(=C\c3cc(OC)c(OC)c(OC)c3)C2=O)cc(OC)c1OC (stereo not given),-20%,?,-5,23
CC[Si](CC)(CC)O[C@H]([C@@H](C)COCOC)[C@@H](C)COCc1ccc(OC)cc1,0%,·,0,23
CCOC(=O)N1CCC(NC(=O)CSCc2nc(-c3cccc(OC)c3)oc2C)CC1,10%,12µM*,4,-2
COc1ccc(Cn2c(=O)[nH]c3cc(C(=O)N4CCN(c5ccccc5OC)CC4)ccc3c2=O)cc1,5%,21µM*,1,20
CSc1ccc(CCNC(=O)CN2C(=O)c3cccnc3Oc3ccc(C)cc32)cc1,9%,-10%,-1,?
Cc1ccc(NC(=O)CN(C)C(=O)COC(=O)[C@@H](NC(=O)c2ccccc2F)C(C)C)cc1,·,0%,·,0
CCCc1cc(C(=O)Nc2sc(C)c(CC)c2C#N)no1,56µM*,24%,-1,27
COCCNC(=S)N/N=C(\C)CCc1ccc2c(c1)OCO2,40µM*,2%,-2,-9
COc1ccc(S(=O)(=O)N2CCN(c3nc(-c4cccs4)nc4ccccc34)CC2)cc1,·,·,·,6
Cc1cc(N=Cc2c(O)n(-c3cccc(Cl)c3)c(=O)c3ccccc23)no1,-16%,18µM*,2,12
CSc1ccc(C(=S)N2CCCC2)cc1,50µM*,10%,4,7
Cc1ccc(S(=O)(=O)Nc2cccc3ccc(C)nc23)cc1,-18%,·,-15,·
CC1(OC(=O)CCc2ccccc2)C(=O)C=C2C=C(c3ccc(C#N)cc3)N(CCN3CCOCC3)C=C2C1=O (stereo not given),7%,4%,-31*!,8
SMILES,Sfp PPTase inh,ELG1 DNA repair,FBPA coupling cs,Giardia kill
CC(C)Oc1ccc(C(=O)Nc2cccc(S(=O)(=O)N3CCCC3)c2)cc1,·,23µM*,·,-8
COCCOC(=O)c1[nH]c2c(c1C)C(=O)C(C(=O)OC)C(C)C2 (stereo not given),-13%,?,-36*,-16
COc1ccc(CN(CCC(c2ccccc2)C2CCOC(C)(C)C2)C(C)=O)cc1 (stereo not given),-1%,16µM*,0,3
COc1ccc2c(c1)CCc1cc(C(=O)N3CCN(c4ccc(N5CCOCC5)nn4)CC3)sc1-2,-8%,21µM*,-58*,-5
Cc1ccc(C2=NN(C(=O)CSc3nnnn3C)C(c3ccco3)C2)cc1 (stereo not given),·,-11%,·,5
CN(CC(=O)Nc1ccc(Cl)c(C(F)(F)F)c1)C(=O)CCCc1nc2ccccc2c(=O)[nH]1,·,11µM*,·,6
CCCCNC(=S)N1CCN(C(c2ccccc2)c2ccccc2)CC1,15%,21µM*,-3,6
CCOc1ccc(-c2nnc3sc(COc4ccccc4)nn23)cc1,17%,-2%,2,0
COc1cc(OC)cc(-c2cc3nc(C)c(CCC(=O)Nc4nc(C)cs4)c(C)n3n2)c1,5%,?,1,11
Cc1ccc(-c2nc(CSCC(=O)N3CCN(c4ccccn4)CC3)c(C)o2)cc1,-4%,10µM*,1,-13
Cc1ccc(C(=O)OCC(=O)Nc2cc(C(C)(C)C)nn2-c2ccccc2)c(O)c1,·,?,·,-4
Cc1c(NC(=O)/C(C#N)=C/c2ccc(-c3cc(Cl)ccc3Cl)o2)c(=O)n(-c2ccccc2)n1C,-8%,18µM*,6,12
Cc1cccc(C)c1NC(=O)c1ccc(-c2ccc(Cl)cc2Cl)o1,-12%,13µM*,-5,5
Cc1ccc(CNC(=O)c2cccc3c2C(=O)c2ccc(N4CCOCC4)cc2S3(=O)=O)cc1,·,12µM*,·,-1
COc1ccc(OC)c(C2CC(=O)N3CN(c4ccccc4F)CSC3=C2C#N)c1 (stereo not given),?,9%,-84*,-24
COc1ccccc1C(=O)CSc1n[nH]c(N)n1,89µM*,13%,2,12
CCOc1ccc(C(N)=O)cc1OC,18%,8%,0,-4
CNC(=O)NC(=O)C(NC1CCCc2ccccc21)c1ccccc1 (stereo not given),7%,3%,-2,-7
CC(C(=O)NCCCc1ccccc1)n1cccc1C(=O)c1ccccc1 (stereo not given),1%,-2%,·,-11
OCC1(CCc2ccccc2)CCN(Cc2ccccc2Cl)CC1,-3%,4%,2,8
COc1cccc(NC(=O)NC2CCN(CC(=O)Nc3ccccc3[N+](=O)[O-])CC2)c1,0%,21µM*,1,-12
Cc1ccc(S(=O)(=O)N2CCOCC2)cc1NC(=O)c1cc2c(s1)CCC2,8%,23µM*,6,4
CCC(CC)c1nnc(NC(=O)COc2ccc3c(c2)OCO3)s1,25µM*,-19%,2,9
O=C(CSc1nc2ccc(Nc3nc(N4CCOCC4)nc(N4CCOCC4)n3)cc2s1)N1CCOCC1,24%,2.6µM*,0,-7
CCc1ccc2nc(N(CCCN(C)C)C(=O)c3ccc(S(=O)(=O)N4CCCC4)cc3)sc2c1,1%,?,·,-12
